Data from the supplement of paper PMC6897291.
Where a name gives a salt, the structure may show the parent alone.

Key:
[1] = test system: U-2932; assay: growth inhibition by drug alone (1 - RLU/untreated control) (fraction); higher = stronger inhibition; conditions: 177Lu-lilotomab satetraxetan 0 ug/ml
In short: (§1)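 A radiolabelled anti-CD37 antibody conjugate (~600 MBq/mg) was applied for 18 h at 0.5 µg/ml to RIVA and 1 µg/ml to U-2932 cells, with untreated cells run alongside. All cells were washed and seeded at 3,000 cells/well onto library-printed plates at 10/100 nM (RIVA) or 10/1,000 nM (U-2932). Growth inhibition was based on RealTime-Glo luminescence compared with untreated no-drug wells. Daily reads began on day 3 after 1 h at 37°C, with each value being 1 − RLU/mean of the 48 such wells on that plate.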

[2] = test system: RIVA; assay: as above; conditions: 177Lu-lilotomab satetraxetan 0 ug/ml
In short: as §1

[3] = test system: U-2932; assay: growth inhibition by drug plus 177Lu-lilotomab satetraxetan (1 - RLU/untreated control) (fraction); higher = stronger inhibition; conditions: 177Lu-lilotomab satetraxetan 1 ug/ml
In short: as §1

[4] = test system: RIVA; assay: as above; conditions: 177Lu-lilotomab satetraxetan 0.5 ug/ml
In short: as §1

Row | SMILES | growth inhibition by drug alone ([1]; 10 nM, time (day): 3) | growth inhibition by drug alone ([1]; 10 nM, time (day): 4) | growth inhibition by drug alone ([1]; 10 nM, time (day): 5) | growth inhibition by drug alone ([1]; 10 nM, time (day): 6) | growth inhibition by drug alone ([1]; 1000 nM, time (day): 3) | growth inhibition by drug alone ([1]; 1000 nM, time (day): 4) | growth inhibition by drug alone ([1]; 1000 nM, time (day): 5) | growth inhibition by drug alone ([1]; 1000 nM, time (day): 6) | growth inhibition by drug alone ([2]; 10 nM, time (day): 3) | growth inhibition by drug alone ([2]; 10 nM, time (day): 4) | growth inhibition by drug alone ([2]; 10 nM, time (day): 5) | growth inhibition by drug alone ([2]; 10 nM, time (day): 6) | growth inhibition by drug alone ([2]; 100 nM, time (day): 3) | growth inhibition by drug alone ([2]; 100 nM, time (day): 4) | growth inhibition by drug alone ([2]; 100 nM, time (day): 5) | growth inhibition by drug alone ([2]; 100 nM, time (day): 6) | growth inhibition by drug plus 177Lu-lilotomab satetraxetan ([3]; 10 nM, time (day): 3) | growth inhibition by drug plus 177Lu-lilotomab satetraxetan ([3]; 10 nM, time (day): 4) | growth inhibition by drug plus 177Lu-lilotomab satetraxetan ([3]; 10 nM, time (day): 5) | growth inhibition by drug plus 177Lu-lilotomab satetraxetan ([3]; 10 nM, time (day): 6) | growth inhibition by drug plus 177Lu-lilotomab satetraxetan ([3]; 1000 nM, time (day): 3) | growth inhibition by drug plus 177Lu-lilotomab satetraxetan ([3]; 1000 nM, time (day): 4) | growth inhibition by drug plus 177Lu-lilotomab satetraxetan ([3]; 1000 nM, time (day): 5) | growth inhibition by drug plus 177Lu-lilotomab satetraxetan ([3]; 1000 nM, time (day): 6) | growth inhibition by drug plus 177Lu-lilotomab satetraxetan ([4]; 10 nM, time (day): 3) | growth inhibition by drug plus 177Lu-lilotomab satetraxetan ([4]; 10 nM, time (day): 4) | growth inhibition by drug plus 177Lu-lilotomab satetraxetan ([4]; 10 nM, time (day): 5) | growth inhibition by drug plus 177Lu-lilotomab satetraxetan ([4]; 10 nM, time (day): 6) | growth inhibition by drug plus 177Lu-lilotomab satetraxetan ([4]; 100 nM, time (day): 3) | growth inhibition by drug plus 177Lu-lilotomab satetraxetan ([4]; 100 nM, time (day): 4) | growth inhibition by drug plus 177Lu-lilotomab satetraxetan ([4]; 100 nM, time (day): 5) | growth inhibition by drug plus 177Lu-lilotomab satetraxetan ([4]; 100 nM, time (day): 6)
1 | O=C1c2c(O)ccc(O)c2C(=O)c2c(NCCNCCO)ccc(NCCNCCO)c21 [Mitoxantrone Hydrochloride] | 0.436 | 0.52 | 0.635 | 0.732 | 0.945 | 0.971 | 0.981 | 0.986 | 0.293 | 0.565 | 0.667 | 0.759 | 0.568 | 0.82 | 0.873 | 0.904 | 0.559 | 0.694 | 0.81 | 0.881 | 0.971 | 0.982 | 0.987 | 0.99 | 0.83 | 0.913 | 0.95 | 0.968 | 0.736 | 0.92 | 0.947 | 0.962
2 | Cc1nnc(C(C)C)n1C1C[C@H]2CC[C@@H](C1)N2CC[C@H](NC(=O)C1CCC(F)(F)CC1)c1ccccc1 (stereo in doubt) [Maraviroc] | 0.125 | 0.118 | 0.0854 | -0.0157 | 0.0827 | 0.0764 | -0.0104 | -0.122 | 0.071 | 0.0921 | 0.049 | -0.0807 | 0.1 | 0.0864 | 0.0269 | -0.0532 | 0.128 | 0.146 | 0.143 | 0.239 | 0.0251 | 0.112 | 0.105 | 0.201 | 0.542 | 0.609 | 0.618 | 0.645 | 0.545 | 0.593 | 0.587 | 0.584
3 | C[C@]1(O)C[C@@H](c2nc(-c3ccc4ccc(-c5ccccc5)nc4c3)c3c(N)nccn32)C1 [Linsitinib (OSI-906)] | -0.0175 | -0.0545 | -0.0282 | 0.0189 | -0.0281 | -0.0257 | -0.0322 | 0.0723 | -0.215 | -0.216 | -0.261 | -0.348 | -0.356 | -0.307 | -0.329 | -0.365 | -0.0826 | -0.0138 | 0.0354 | 0.14 | -0.09 | -0.0306 | 0.0298 | 0.223 | 0.4 | 0.48 | 0.495 | 0.5 | 0.283 | 0.4 | 0.417 | 0.42
